In the library only some 27% were active in any assay of this set; here they are far more common.
PTK2B oligo ant = antagonists of Pyk2 self-association, primary screen, Q293 cells, FERM NanoBiT luminescence, HTS; stronger effect = lower value; z-score (the deposit names both 25 µM and 10 µM); 99,000 tested, 0.83% active; AID 1347419, 2020;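 active = Z-score of -3 or lower, scaled per plate to the spread of control and sample wells; inactive = z-score above -3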;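 also: negative z-score means lost luminescence so less FERM oligomerization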
CYP2C19 inhib = blockers of cytochrome P450 2C19 activity – biochemical, luminescence, ADME assay, primary screen. inhibition, % at 5 µM. 96,000 tested, 21% active. P33261. CYP2C19 Supersomes, luciferin-H EGE luminescence, 30 min. AID 778, 2007;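 active = CYP2C19 inhibition above a set limit at 5 µM in the primary screen, cut at about 50% in these data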;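 also: plate controls were negative control wells for no effect and 2.5 mM tranylcypromine positive control for full effect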
CYP2C9 activ = human CYP2C9 activators, primary screen, biochemical, luminescence; recombinant CYP2C9, luciferin-H conversion; stronger effect = higher value; factor 1 = untreated enzyme, 0 = blocked; activation factor at 5 µM; 96,000 tested, 1.4% active; AID 1024, 2008;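 active = activation factor of 2 or more for CYP2C9 at a 5 µM dose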;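 also: 0 = sulfaphenazole-blocked wells and 1 = vehicle-only wells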
Target sequence (P11712 whole entry, looked up): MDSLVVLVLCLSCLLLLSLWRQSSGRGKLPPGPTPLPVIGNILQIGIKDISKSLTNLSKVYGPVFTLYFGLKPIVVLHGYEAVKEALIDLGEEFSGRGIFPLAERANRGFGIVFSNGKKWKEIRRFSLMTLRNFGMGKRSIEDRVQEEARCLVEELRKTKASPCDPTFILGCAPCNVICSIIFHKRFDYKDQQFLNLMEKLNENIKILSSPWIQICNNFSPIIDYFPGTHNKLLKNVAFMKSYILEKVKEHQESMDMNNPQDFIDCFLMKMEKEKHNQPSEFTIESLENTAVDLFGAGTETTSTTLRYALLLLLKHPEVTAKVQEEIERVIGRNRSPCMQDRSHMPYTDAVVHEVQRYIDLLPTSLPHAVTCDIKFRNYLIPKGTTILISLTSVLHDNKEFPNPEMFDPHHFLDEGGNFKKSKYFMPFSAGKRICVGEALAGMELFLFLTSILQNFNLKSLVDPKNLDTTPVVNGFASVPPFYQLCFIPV
Cav32 inh = Cav3.2 calcium influx blockers – cell-based, Fluo-4 calcium fluorescence, FDSS, MLSMR library, primary screen; Voltage-dependent T-type calcium channel subunit alpha-1H (Homo sapiens), O95180; Cav3.2-expressing cells; stronger effect = lower value; B-score at 10 µM; 100,000 tested, 4% active; AID 449739, 2010;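 active = single-dose well whose peak fluorescence ratio is a statistical outlier from its plate by either plate-standardised score or position-corrected B-score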
CYP2C19 activ = human CYP2C19 activators, primary screen, biochemical, luminescence; recombinant CYP2C19, luciferin-H EGE luminescence; stronger effect = higher value; 0 = fully inhibited enzyme, 1 = untreated enzyme; 96,000 tested, under 10 active; Cytochrome P450 2C19 (Homo sapiens), P33261; activation factor at 5 µM;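 active = activation factor of at least 2 at 5 µM in the primary screen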;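 also: 0 = wells with 2.5 mM tranylcypromine and 1 = vehicle-only wells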
CYP2C9 inhib = blockers of cytochrome P450 2C9 activity – biochemical, luminescence, ADME assay, primary screen; P11712; CYP2C9 Supersomes, luciferin-H conversion; inhibition, % at 5 µM; 96,000 tested, 20% active;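 active = blocking of liver enzyme CYP2C9 beyond about 50% at 5 µM, limit read from the data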
* = called active by the depositor; . = not tested or not shown.

SMILES	PTK2B oligo ant	CYP2C19 inhib	CYP2C9 activ	Cav32 inh	CYP2C19 activ	CYP2C9 inhib
CCOC(=O)Cc1csc(SCC(=O)Nc2cccc(C#N)c2)n1	1.6	66*	0.2	0.025	0.3	80*
O=c1c2c3c(sc2nc2n1CCCC2)CCCC3	-0.7	.	.	0.42	.	.
CCOC(=O)c1cccc(NC(=O)CSc2nnc(C3CCCCC3)n2CC)c1	0.68	26	0.5	.	0.7	46
O=C(O)CCCNCc1ccccc1F	-0.09	-7	1.1	0.83	1.1	-7
CCOC(=O)c1c(NC(=O)CN2CCOCC2)sc2c1CCCC2	-0.39	99*	0	-2.8	0	100*
CN1C(=S)SC(N(O)C(=O)NC2CCCCC2)C1(C)C (centres undefined)	0.66	8	0.8	-0.004	0.9	24
O=C(c1cnn2c(C(F)(F)F)cc(-c3ccco3)nc12)N1CCc2ccccc2C1	2	59*	0.2	-0.63	0.4	76*
CC(C)NS(=O)(=O)c1ccc(OCC(=O)NCC2CCCO2)c(Cl)c1 (centres undefined)	1.1	67*	0.3	1.2	0.3	66*
CC(C)N1CC=C2C(C#N)=C(N)C(C#N)(C#N)C(c3ccccc3)C2C1 (centres undefined)	-1.1	3	1	-2	1	4
CN1CCC(=O)N(CCSc2ccc(Br)cc2)CC1	.	.	.	-0.016	.	.
COc1ccc(C(=O)NCC(=O)OCC(=O)c2ccc3c(c2)OCCO3)cc1	1	0	1	0.14	1	0
CC1CC(C)CN(C(=O)c2ccccc2Nc2ccc(SC(F)F)cc2)C1 (centres undefined)	-1.4	81*	0.2	-4.2*	0.2	76*
COC(=O)CSc1nnc(-c2ccncc2)n1N	0.41	25	0.9	-1	0.7	7
NNC(=O)CN1C(c2ccc(Cl)cc2)=Nc2ccc(Br)cc2C1c1ccccc1 (centres undefined)	-3.4*	47	0.4	-9.9*	0.5	58*
COc1cccc(CNC(=O)C2CCN(S(=O)(=O)c3ccccc3)CC2)c1	1	11	1	0.062	0.9	0
O=C(CCCn1c(=O)c2ccccc2n(CC(=O)NCc2ccco2)c1=O)NCc1ccco1	-0.61	3	0.6	0.066	1	41
CCOC(=O)NC(Nc1cc(C)ccn1)(C(F)(F)F)C(F)(F)F	0.29	54*	0.8	0.79	0.5	20
C(=C\c1ccccc1)/CSc1nnc(-c2cnccn2)n1Cc1ccco1	1.1	.	.	-3.5*	.	.
O=C(CSc1nnc(-c2ccc3c(c2)OCO3)n1-c1ccccc1)c1ccccc1	0.79	.	.	.	.	.
Cn1c(SCCCC(=O)c2ccc(Br)cc2)nnc1-c1ccncc1	2.4	75*	0.1	.	0.3	93*
O=C(O)C1C2C=CC(C2)C1C(=O)Nc1ccc(C(=O)N2CCCCC2)cc1 (centres undefined)	0.02	15	0.9	.	0.9	5
CCOC(=O)CC(=O)CSc1nc2c(cc1C#N)CCCCCC2	-0.41	21	0.7	1.9	0.8	26
O=C(O)C1CCCN(S(=O)(=O)c2ccc(Br)cc2)C1 (centres undefined)	2.4	-13	1.2	0.047	1.1	-23
CCOC(=O)c1[nH]c2ccccc2c1NC(=O)CC(C)C	.	.	.	0.43	.	.
C=C1CCN([C@@H](Cc2ccccc2)C(=O)NCc2ccc(Cl)c(Cl)c2)S(=O)(=O)c2ccccc21	.	.	.	-0.96	.	.
SMILES	PTK2B oligo ant	CYP2C19 inhib	CYP2C9 activ	Cav32 inh	CYP2C19 activ	CYP2C9 inhib
CCOc1ccccc1N1C(=O)CC(Sc2ncccc2C(=O)O)C1=O (centres undefined)	-0.42	-18	1.3	0.93	1.2	-30
CC(C)(C)c1ccc(OC(=O)c2ccc3nsnc3c2)cc1	0.14	0	0.7	-3.5*	1	29
Cc1ccc(NS(=O)(=O)c2ccc(CCC(=O)O)cc2)cc1	-0.13	13	0.9	0.25	0.9	5
O=C1C(C=NCc2ccncc2)=C(O)c2ccccc21	-0.01	76*	0.2	1.6	0.2	85*
CCCCCNc1nc2ccccc2nc1NS(=O)(=O)c1cccs1	-2	4	0.3	-3	1	68*
CCOC(=O)CSc1nc(Nc2ccc3c(c2)OCO3)c2ccccc2n1	-3*	86*	0	-1.3	0.1	98*
C=CCn1c(SCC(=O)NC2CCCC2)nc2scc(-c3ccco3)c2c1=O	0.64	87*	0.1	-1.4	0.1	92*
CCn1c(=N)n(CC(=O)C23CC4CC(CC(C4)C2)C3)c2ccccc21	-0.49	9	1	-1	0.9	0
CCCN(CCC)c1nc(N)c(C#N)c(CC#N)c1C#N	0.23	-4	0.8	0.9	1	25
O=C(COC(=O)Cc1ccsc1)Nc1ccc(Cl)c(S(=O)(=O)N2CCOCC2)c1	0.31	.	.	.	.	.
Nn1c(SCC(=O)N2CCOCC2)nnc1-c1ccccc1Cl	-0.34	-5	1	0.91	1.1	0
CCOC(=O)C1CCN(S(=O)(=O)c2ccc(OC)c(Cl)c2Cl)CC1	-1	-14	1.2	-0.98	1.1	-23
CCOc1ccc(C(=O)Nc2cc(=O)n(C)c(=O)n2C)cc1	.	.	.	0.25	.	.
CC(=O)Nc1ccc(S(=O)(=O)N2CCN(c3cccc(C)c3C)CC2)cc1	.	40	0.2	-1.2	0.6	75*
C=CCSC1=C(C#N)C(c2ccc(C(C)C)cc2)CC(=O)N1 (centres undefined)	.	74*	0.2	-3.5*	0.3	82*
CC1CCN(C(=O)CSc2nc3c(cnn3-c3ccccc3)c(=O)[nH]2)CC1	.	4	0.6	0.5	1	37
CC(C)N(C(=O)COC(=O)c1cc(Cl)cc(Cl)c1N)C(C)C	-0.04	83*	0.3	-3.6	0.2	66*
COc1ccccc1OCc1nnc(SCC(=O)NCc2ccco2)n1Cc1ccco1	1	62*	0.4	-0.013	0.4	58*
O=S(=O)(NCc1ccccc1)c1cccc(S(=O)(=O)N2CCOCC2)c1	-0.71	64*	0.6	0.0052	0.4	42
COc1ccc2nc(SCC(=O)c3ccco3)[nH]c2c1	0.62	15	0.9	.	0.8	12
Cc1ccc(CNC(=O)C(=O)NCC2OCCN2C(=O)c2ccc(Cl)cc2)cc1 (centres undefined)	.	.	.	-4.4*	.	.
O=S(=O)(NCCc1cn2ccccc2n1)c1cccs1	.	18	1	0.0044	0.8	3
O=C(NC1CCCC1)c1ccc(CNc2c(N3CCOCC3)c(=O)c2=O)cc1	.	-21	1.2	-0.92	1.2	-20
Cc1csc2nc(CNC(=O)c3cccc(C(F)(F)F)c3)cn12	-1.2	14	2*	-0.87	0.9	-102
O=C(Nc1ccc(Cl)cc1)N1CCC(c2nc(-c3ccc(F)cc3)no2)CC1	-0.66	6	1.1	0.11	0.9	-5
